Results taken from PubChem BioAssay (Tox21).
“And” between values parts separate entries of the source, which are not always exact repeats. Equal values may be shown once. Inconclusive results are not listed. Entries that show only a call come without a potency. Some structures have more than one record in an assay (separate samples or runs), and their calls can disagree. The source made the active and inactive calls. Unless noted, calls come from the whole dose curve; as a rule, active = well fitted curve in the direction sought with a large enough effect in the repeat runs; inconclusive = weak or mixed curves; inactive = no such curve, though single readings can be large; an effect the other way counts as inactive or inconclusive.

Columns and labels:
[1] = qHTS assay to identify small molecule antagonists of the thyroid receptor (TR) signaling pathway - cell viability counter screen (AID 743064); note: nearly all actives have a fitted effect of over 50% in size; note: potency is the fitted concentration of half-maximal effect
Method in brief: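 Same-well viability check: GH3.TRE-Luc cells stimulated with 1 nM T3 alongside test compound for 23.5 h, followed by CellTiter-Fluor fluorescence.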

[2] = qHTS assay to identify small molecule antagonists of the thyroid receptor (TR) signaling pathway (AID 743065); note: nearly all actives have a fitted effect of over 55% in size; note: potency is the fitted concentration of half-maximal effect
Method in brief: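 GH3.TRE-Luc rat pituitary cells carrying two TR response elements driving luciferase were plated for 4 h, given compound plus 1 nM T3 (final), and incubated 23.5 h at 37 C. ONE-Glo luminescence measured reporter inhibition; CellTiter-Fluor fluorescence tracked cytotoxicity.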

[3] = system: thyroid hormone receptor (rat, GH3 cells); assay: qHTS assay to identify small molecule agonists of the thyroid receptor (TR) signaling pathway (AID 743066; calls by dose curve)
[4] = target: Estrogen receptor (Homo sapiens) (UniProt P03372); assay: qHTS assay to identify small molecule antagonists of the estrogen receptor alpha (ER-alpha) signaling pathway (AID 743069; active = well fitted curve in the direction sought with a large enough effect in the signal ratio in the repeat runs, not every such curve was filed as active; the % refers to the signal ratio)
Method in brief: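 A 17beta-estradiol challenge was applied right after compound transfer to ER-alpha-UAS-bla HEK293 cells previously kept in charcoal-stripped serum. Plates stood 18 hr at 37C and 5% CO2; fluorescence was read following 2 hr FRET substrate loading at room temperature.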

[5] = qHTS assay to identify small molecule antagonists of the estrogen receptor alpha (ER-alpha) signaling pathway - cell viability counter screen (AID 743074; calls by dose curve;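 note: HEK293 cells carrying ER-alpha-UAS-bla reporter stimulated with 17beta-estradiol; nearly all actives have a fitted effect of over 45% in size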)
[6] = target: Estrogen receptor (Homo sapiens) (UniProt P03372); assay: qHTS assay to identify small molecule agonists of the estrogen receptor alpha (ER-alpha) signaling pathway (AID 743075; calls by dose curve;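 note: HEK293 GripTite cells with ER-alpha and UAS-driven beta-lactamase reporter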)
[7] = target: Estrogen receptor (Homo sapiens) (UniProt P03372); assay: qHTS assay to identify small molecule agonists of the estrogen receptor alpha (ER-alpha) signaling pathway using the BG1 cell line (AID 743079); details: BG1Luc4E2 cells, ERE-luciferase agonist, 22 h; activation: at 70.3 µM (top of the series); note: nearly all actives have a fitted effect of over 20% in size
[8] = qHTS assay to identify small molecule antagonists of the estrogen receptor alpha (ER-alpha) signaling pathway using the BG1 cell line (AID 743080; calls by dose curve;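 note: BG1 cells stimulated with 17beta-estradiol alongside compound; nearly all actives have a fitted effect of over 25% in size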)
Method in brief: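 Luciferase inhibition measured with ONE-Glo after 30 min at RT in BG1Luc4E2 cells given test compounds and 17beta-estradiol for 21.5 h at 37 C; CellTiter-Fluor viability read in the same wells beforehand.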

[9] = qHTS assay to identify small molecule antagonists of the estrogen receptor alpha (ER-alpha) signaling pathway using the BG1 cell line - cell viability counter screen (AID 743081);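 note: compound given together with 17beta-estradiol as the ER stimulus; nearly all actives have a fitted effect of over 45% in size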
Aromatase (Homo sapiens) = Aromatase (Homo sapiens) (UniProt P11511); assay: qHTS assay to identify aromatase inhibitors (AID 743083); note: nearly all actives have a fitted effect of over 55% in size
[10] = qHTS assay to identify aromatase inhibitors - cell viability counter screen (AID 743084);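 note: cells stimulated with testosterone during compound exposure; nearly all actives have a fitted effect of over 55% in size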
[11] = target: Aryl hydrocarbon receptor (Homo sapiens) (UniProt P35869); assay: qHTS assay to identify small molecule that activate the aryl hydrocarbon receptor (AhR) signaling pathway (AID 743085); note: nearly all actives have a fitted effect of over 15% in size; note: potency is the fitted concentration of half-maximal effect;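 for activation: HG2L7.5c1 human HepG2 liver cells with stably integrated DRE-driven firefly reporter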
Method in brief: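 Reporter assay in engineered HepG2 line HG2L7.5c1, whose plasmid carries twenty dioxin responsive elements upstream of firefly luciferase. Treatment lasted 24 h at 37C; ONE-Glo luminescence gauged induction.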

[12] = qHTS assay to identify small molecule that activate the aryl hydrocarbon receptor (AhR) signaling pathway - cell viability counter screen (AID 743086);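 note: HepG2 liver cells carrying the AhR DRE luciferase reporter; nearly all actives have a fitted effect of over 45% in size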
Method in brief: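 HepG2-AhR-luc (HG2L7.5c1) cells, 4000/well, were preincubated 5 h at 37C, exposed to compound in qHTS format for 24 hr at 37C, then given CellTiter-Fluor for 30 min; viability was read as fluorescence in the reporter wells.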

[13] = target: Peroxisome proliferator-activated receptor gamma (Homo sapiens) (UniProt P37231); assay: qHTS assay to identify small molecule agonists of the peroxisome proliferator-activated receptor gamma (PPARg) signaling pathway (AID 743094; active = well fitted activation curve with a large enough effect in the signal ratio in the repeat runs, not every such curve was filed as active; the % refers to the signal ratio)
Method in brief: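 Agonist activity was taken from a beta-lactamase reporter (FRET substrate, 1 h at room temperature) in HEK293H cells carrying a PPARg UAS-bla construct. Compounds in DMSO were incubated 17 h at 37C after a 5 h cell pre-incubation.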

[14] = target: Nuclear receptor subfamily 1 group I member 2 (Rattus norvegicus) (UniProt Q9R1A7); assay: Rat pregnane X receptor (rPXR) activation by small molecules, qHTS assay (AID 1346983); details: rPXR luciferase reporter cells, One-Glo luminescence, 24 h; max activation: stronger effect = higher value; note: nearly all actives have a fitted effect of over 20% in size
Method in brief: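 Cell-based rPXR luciferase reporter assay, 2,000 cells per well, rested 5hr at 37 C before compound addition in DMSO, then 24 hr at 37 C. One-Glo reagent was added and luminescence read after 30 min at room temperature.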

[15] = target: Nuclear receptor subfamily 1 group I member 2 (Homo sapiens) (UniProt O75469); assay: CYP3A4 induction through human pregnane X receptor (PXR) by small molecules, qHTS assay (AID 1346984); note: nearly all actives have a fitted effect of over 40% in size; note: potency is the fitted concentration of half-maximal effect
Method in brief: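 Read-out is luminescence after One-Glo addition, following a 3 hr, 37C incubation with Luciferin-IPA CYP3A4 substrate (3uM final). Before that, compounds were on DPX-2 cells (HepG2 co-transfected with PXR element plus CYP3A4-promoter luciferase) for 24 hr at 37C.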

[16] = target: Nuclear receptor subfamily 1 group I member 2 (Homo sapiens) (UniProt O75469); assay: Human pregnane X receptor (PXR) activation by small molecules, qHTS assay (AID 1346985); note: nearly all actives have a fitted effect of over 40% in size; note: potency is the fitted concentration of half-maximal effect
Method in brief: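 DPX-2 cells (HepG2 co-transfected with a PXR response element and a CYP3A4-promoter luciferase construct) were seeded at 2,000 per well, rested 5 hr at 37C, then exposed to DMSO-dissolved compounds for 24 hr. Activation was read as luciferase luminescence.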

[17] = qHTS assay to identify small molecule phospholipidosis (PLD) inducers (AID 1259344; active = well fitted curve in the direction sought with a large enough effect; an effect the other way counts as inactive or inconclusive)
Method in brief: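 After 4 h attachment on collagen I, HepG2 cells were dosed with compound alongside LipidTOX Red, kept 24 h at 37 C, fixed, and imaged for lamellar phospholipid pits.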

Estrogen receptor (Homo sapiens), sequence (P03372 whole entry, looked up): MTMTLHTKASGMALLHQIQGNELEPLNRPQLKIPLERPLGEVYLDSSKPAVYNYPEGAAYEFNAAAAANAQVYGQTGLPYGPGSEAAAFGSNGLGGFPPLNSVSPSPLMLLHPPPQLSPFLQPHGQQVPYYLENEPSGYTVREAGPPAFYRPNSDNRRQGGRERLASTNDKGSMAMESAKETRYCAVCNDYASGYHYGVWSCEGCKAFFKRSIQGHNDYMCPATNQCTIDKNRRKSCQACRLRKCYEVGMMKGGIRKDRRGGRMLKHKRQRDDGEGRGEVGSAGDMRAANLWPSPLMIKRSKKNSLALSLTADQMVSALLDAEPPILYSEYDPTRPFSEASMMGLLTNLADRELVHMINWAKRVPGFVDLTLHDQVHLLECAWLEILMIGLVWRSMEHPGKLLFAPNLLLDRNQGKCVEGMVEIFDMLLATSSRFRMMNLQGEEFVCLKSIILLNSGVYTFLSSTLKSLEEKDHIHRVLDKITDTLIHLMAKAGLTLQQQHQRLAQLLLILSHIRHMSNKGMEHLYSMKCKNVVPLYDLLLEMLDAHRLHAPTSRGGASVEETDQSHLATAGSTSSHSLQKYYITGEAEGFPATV
Aryl hydrocarbon receptor (Homo sapiens), sequence (P35869 whole entry, looked up): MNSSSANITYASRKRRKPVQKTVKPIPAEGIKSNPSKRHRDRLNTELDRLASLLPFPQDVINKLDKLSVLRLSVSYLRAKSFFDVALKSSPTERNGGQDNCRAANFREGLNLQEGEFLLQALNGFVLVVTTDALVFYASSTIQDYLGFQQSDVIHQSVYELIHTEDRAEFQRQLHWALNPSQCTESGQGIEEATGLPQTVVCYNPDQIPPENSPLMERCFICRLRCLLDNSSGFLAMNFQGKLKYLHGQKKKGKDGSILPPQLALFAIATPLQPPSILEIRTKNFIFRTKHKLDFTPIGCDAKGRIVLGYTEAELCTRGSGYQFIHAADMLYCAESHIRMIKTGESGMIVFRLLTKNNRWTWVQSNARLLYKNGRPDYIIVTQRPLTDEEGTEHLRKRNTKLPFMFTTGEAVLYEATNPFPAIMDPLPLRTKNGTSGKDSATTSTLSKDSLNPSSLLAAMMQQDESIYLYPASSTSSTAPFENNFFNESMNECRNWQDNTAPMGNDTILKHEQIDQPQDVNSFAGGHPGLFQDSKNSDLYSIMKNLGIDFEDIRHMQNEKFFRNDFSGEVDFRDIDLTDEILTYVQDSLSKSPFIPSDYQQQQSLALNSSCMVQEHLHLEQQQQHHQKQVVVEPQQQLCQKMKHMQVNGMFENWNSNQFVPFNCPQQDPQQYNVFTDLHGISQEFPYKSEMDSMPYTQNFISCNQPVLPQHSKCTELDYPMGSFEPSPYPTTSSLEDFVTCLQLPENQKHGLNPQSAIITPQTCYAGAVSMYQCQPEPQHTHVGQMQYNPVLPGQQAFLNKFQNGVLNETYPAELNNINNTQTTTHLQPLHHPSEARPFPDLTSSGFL
Aromatase (Homo sapiens), sequence (P11511 whole entry, looked up): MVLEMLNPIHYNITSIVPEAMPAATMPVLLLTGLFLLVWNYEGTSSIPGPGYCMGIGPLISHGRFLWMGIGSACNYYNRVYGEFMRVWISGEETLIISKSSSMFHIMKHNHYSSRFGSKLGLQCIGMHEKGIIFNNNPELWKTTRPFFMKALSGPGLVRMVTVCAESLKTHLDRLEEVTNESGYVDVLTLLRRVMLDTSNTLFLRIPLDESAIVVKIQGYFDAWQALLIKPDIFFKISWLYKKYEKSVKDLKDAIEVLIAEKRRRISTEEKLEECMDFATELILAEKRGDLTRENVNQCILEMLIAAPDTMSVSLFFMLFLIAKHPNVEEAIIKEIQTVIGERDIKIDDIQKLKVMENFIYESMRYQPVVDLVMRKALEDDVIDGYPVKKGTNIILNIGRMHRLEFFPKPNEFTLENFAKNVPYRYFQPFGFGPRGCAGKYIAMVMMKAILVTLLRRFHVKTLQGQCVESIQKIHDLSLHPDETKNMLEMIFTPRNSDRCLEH
Peroxisome proliferator-activated receptor gamma (Homo sapiens), sequence (P37231 whole entry, looked up): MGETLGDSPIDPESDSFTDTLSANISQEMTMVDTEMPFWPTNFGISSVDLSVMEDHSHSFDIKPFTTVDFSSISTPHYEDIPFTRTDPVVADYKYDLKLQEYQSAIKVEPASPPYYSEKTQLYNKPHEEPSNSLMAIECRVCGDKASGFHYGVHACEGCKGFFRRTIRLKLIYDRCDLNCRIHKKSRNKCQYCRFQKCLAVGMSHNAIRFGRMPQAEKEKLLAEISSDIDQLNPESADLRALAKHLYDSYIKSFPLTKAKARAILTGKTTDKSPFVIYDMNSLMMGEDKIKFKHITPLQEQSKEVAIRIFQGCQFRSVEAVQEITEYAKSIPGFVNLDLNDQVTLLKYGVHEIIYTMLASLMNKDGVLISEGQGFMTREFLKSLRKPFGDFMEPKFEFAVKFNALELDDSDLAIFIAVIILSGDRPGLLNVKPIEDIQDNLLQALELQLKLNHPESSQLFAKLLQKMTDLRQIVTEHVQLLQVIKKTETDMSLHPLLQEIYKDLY
Nuclear receptor subfamily 1 group I member 2 (Rattus norvegicus), sequence (Q9R1A7 whole entry, looked up): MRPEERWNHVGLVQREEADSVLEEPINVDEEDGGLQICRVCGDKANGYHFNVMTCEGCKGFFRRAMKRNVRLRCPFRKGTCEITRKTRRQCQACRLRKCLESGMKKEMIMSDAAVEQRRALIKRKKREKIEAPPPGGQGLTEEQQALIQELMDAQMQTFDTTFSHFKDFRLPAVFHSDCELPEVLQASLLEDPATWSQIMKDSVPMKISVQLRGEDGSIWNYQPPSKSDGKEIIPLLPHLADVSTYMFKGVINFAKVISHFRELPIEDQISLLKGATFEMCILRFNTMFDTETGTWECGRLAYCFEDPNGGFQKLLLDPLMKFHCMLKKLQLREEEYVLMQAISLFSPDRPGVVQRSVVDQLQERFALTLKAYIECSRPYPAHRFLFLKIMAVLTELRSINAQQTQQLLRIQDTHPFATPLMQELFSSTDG

Compound: CC(=O)N(CC(C)C(=O)O)c1c(I)cc(I)c(N)c1I (configuration not stated)
- Potency [1]: inactive
- Potency [2]: inactive
- Potency [3]: inactive
- Potency [4]: inactive
- Potency [5]: inactive
- Potency [6]: inactive
- Potency [7]: inactive
- Potency [8]: inactive
- Potency [9]: inactive
- Potency (Aromatase (Homo sapiens)): inactive
- Potency [10]: inactive
- Potency [11]: inactive
- Potency [12]: inactive
- Potency [13]: inactive
- max activation [14]: -1.91% (inactive)
- Potency [15]: inactive
- Potency [16]: inactive

Compound: CN(CC(=O)N1CCOCC1)Cc1c(Cl)cccc1NC(=O)c1ccccc1
- Potency [5]: inactive
- Potency [6]: inactive
- Potency [7]: inactive
- Potency [8]: inactive
- Potency [9]: inactive
- Potency [10]: inactive
- Potency [11]: 13.3 µM (active)
- Potency [13]: inactive
- Potency [17]: inactive

Compound: CC(/C=C/C=C(\C)C(=O)O[C@@H]1O[C@H](CO[C@@H]2O[C@H](CO)[C@@H](O)[C@H](O)[C@H]2O)[C@@H](O)[C@H](O)[C@H]1O)=C\C=C\C=C(C)\C=C\C=C(/C)C(=O)O[C@@H]1O[C@H](CO[C@@H]2O[C@H](CO)[C@@H](O)[C@H](O)[C@H]2O)[C@@H](O)[C@H](O)[C@H]1O
- Potency [1]: inactive
- Potency [2]: inactive
- Potency [3]: inactive
- Potency [5]: inactive
- Potency [9]: inactive
- Potency [12]: inactive
- max activation [14]: -0.182% (inactive)
- Potency [15]: inactive
- Potency [16]: inactive

Compound: CN1[C@@H]2CC[C@H]1CC(OC(c1ccccc1)c1ccccc1)C2 (some centres not stated)
- Potency [1]: 16.8 µM (active) and 26.6 µM (active)
- Potency [2]: 13.3 µM (active) and 23.7 µM (active) and 11.9 µM (active)
- Potency [3]: inactive
- Potency [4]: inactive
- Potency [5]: inactive
- Potency [6]: inactive
- Potency [7]: inactive
- Potency [8]: inactive
- Potency [9]: inactive
- Potency (Aromatase (Homo sapiens)): inactive
- Potency [10]: inactive
- Potency [11]: inactive
- Potency [12]: inactive
- Potency [13]: inactive
- max activation [14]: -1.01% (inactive) and 0.643% (inactive) and -2.69% (inactive)
- Potency [15]: inactive and 14.1 µM (active)
- Potency [16]: inactive

Compound: CCCCC(F)(F)[C@@]1(O)CC[C@H]2[C@@H](CC(=O)[C@@H]2CCCCCCC(=O)O)O1
- Potency [5]: inactive
- Potency [7]: inactive
- Potency [8]: inactive
- Potency [9]: inactive
- Potency [10]: inactive
- Potency [11]: inactive
- Potency [12]: inactive
- Potency [17]: inactive

Compound: O=C(O)c1cc(N=Nc2ccc(O)c(C(=O)O)c2)ccc1O
- Potency [1]: inactive
- Potency [2]: inactive
- Potency [3]: inactive
- Potency [4]: inactive
- Potency [5]: inactive
- Potency [6]: inactive
- Potency [7]: inactive
- Potency [8]: inactive
- Potency [9]: inactive
- Potency (Aromatase (Homo sapiens)): inactive
- Potency [10]: inactive
- Potency [11]: inactive
- Potency [12]: inactive
- Potency [13]: inactive
- max activation [14]: -4.04% (inactive)
- Potency [15]: inactive
- Potency [16]: inactive

Compound: COC(=O)CCC(=O)CN
- Potency [4]: inactive
- Potency [5]: inactive
- Potency [6]: inactive
- Potency [7]: inactive
- Potency [8]: inactive
- Potency [9]: inactive
- Potency (Aromatase (Homo sapiens)): inactive
- Potency [10]: inactive
- Potency [12]: inactive
- Potency [17]: inactive

Compound: COc1ccc(C(=O)CCC(=O)O)c2ccccc12
- Potency [1]: inactive
- Potency [2]: inactive
- Potency [3]: inactive
- Potency [4]: inactive
- Potency [5]: inactive
- Potency [6]: inactive
- Potency [7]: inactive
- Potency [8]: inactive
- Potency [9]: inactive
- Potency (Aromatase (Homo sapiens)): inactive
- Potency [10]: inactive
- Potency [11]: inactive
- Potency [12]: inactive
- max activation [14]: -4.04% (inactive)
- Potency [15]: inactive
- Potency [16]: inactive

Compound: CN(C)CC/C=C1/c2ccccc2CSc2ccccc21
- Potency [1]: 4.52 µM (active)
- Potency [2]: 9.02 µM (active)
- Potency [3]: inactive
- Potency [4]: inactive
- Potency [5]: inactive
- Potency [6]: inactive
- Potency [7]: inactive
- Potency [8]: inactive
- Potency [9]: inactive
- Potency (Aromatase (Homo sapiens)): inactive
- Potency [10]: inactive
- Potency [11]: inactive
- Potency [13]: inactive
- max activation [14]: -3.65% (inactive)
- Potency [15]: inactive

Compound: c1ccc2c(c1)Sc1ccccc1N2CCN1CCCC1
- Potency [1]: 11.9 µM (active)
- Potency [2]: 29.8 µM (active)
- Potency [3]: inactive
- Potency [5]: inactive
- Potency (Aromatase (Homo sapiens)): inactive
- Potency [10]: inactive
- Potency [13]: inactive
- Potency [15]: 10 µM (active)
- Potency [16]: 25.1 µM (active)

Compound: CCC(=O)c1ccc2c(c1)N(CCCN1CCN(CCO)CC1)c1ccccc1S2
- Potency [1]: 10.6 µM (active)
- Potency [5]: inactive
- Potency [6]: inactive
- Potency [7]: inactive
- Potency [10]: inactive
- max activation [14]: -17.5% (inactive)
- Potency [15]: 14.1 µM (active)
- Potency [16]: 25.1 µM (active)

Compound: CN[C@@H]1[C@H](O[C@H]2[C@H](O[C@H]3[C@H](O)[C@@H](O)[C@H](N=C(N)N)[C@@H](O)[C@@H]3N=C(N)N)O[C@@H](C)[C@]2(O)CO)O[C@@H](CO)[C@H](O)[C@H]1O
- Potency [1]: inactive
- Potency [5]: inactive
- Potency [9]: inactive
- Potency (Aromatase (Homo sapiens)): inactive
- Potency [10]: inactive
- Potency [11]: inactive
- Potency [12]: inactive
- Potency [13]: inactive
- max activation [14]: -1.72% (inactive)
- Potency [15]: inactive
- Potency [16]: inactive

Compound: O=C(CCCN1CCC(C(=O)c2ccc(F)cc2)CC1)c1ccc(F)cc1
- Potency [3]: inactive
- Potency [4]: inactive
- Potency [5]: inactive
- Potency [6]: inactive
- Potency [7]: inactive
- Potency [8]: inactive
- Potency [9]: inactive
- Potency (Aromatase (Homo sapiens)): inactive
- Potency [10]: inactive
- Potency [11]: inactive
- Potency [12]: inactive
- Potency [13]: inactive
- max activation [14]: 4% (inactive)
- Potency [16]: 15.8 µM (active)

Compound: O=C1CCC(=O)N1CO
- Potency [1]: inactive
- Potency [2]: inactive
- Potency [3]: inactive
- Potency [5]: inactive
- Potency [9]: inactive
- Potency (Aromatase (Homo sapiens)): inactive
- Potency [10]: inactive
- Potency [11]: inactive
- Potency [12]: inactive
- Potency [13]: inactive
- max activation [14]: -2.21% (inactive)
- Potency [15]: inactive
